The results in this text go back to PubChem BioAssay (NCATS).

Where “and” joins values, the source holds several entries; their conditions need not be identical. Identical values can stand only once. Inconclusive results are not listed. Entries that show only a call come without a potency. Unmarked numbers belong to inactive results. Calls of active or inactive are those of the source. Calls follow the shape of the dose curve; as a rule, active = well fitted cell-killing curve with a large enough effect; inconclusive = small, poorly fitted or top-dose-only effect; inactive = no such curve, though single readings can be large or run the other way.
Potency is read from the fitted curve at half-maximal effect.

A short description of this assay: qHTS of pediatric cancer cell lines to identify multiple opportunities for drug repurposing: Primary screen for LAN-5 cells (AID 1347100). The conditions noted are these: LAN-5 neuroblastoma viability, CellTiter-Glo luminescence, 48 h; series mostly up to 46 µM; activity change, negative = cytotoxic: at the top concentration. The text has this: Drug repurposing or repositioning has been offered as a strategy for drug development in oncology programs. This approach has special potential for childhood cancers and other rare or orphan diseases, where the expected return on new drug development has been a disincentive to pharmaceuticals.
In this project we exploit the poly-pharmacology of drugs to discover new indications via phenotypic screening of a panel of 19 well-characterized cell lines derived from solid tumors seen in children and adolescents. The goal is to identify approved drugs with previously unrecognized anticancer properties that has the potential to reveal new mechanisms and biological processes involved in carcinogenesis or drug resistance. We employed a titration-based paradigm (quantitative high-throughput screening or qHTS), where all compounds were tested at multiple concentrations for their effect on cell viability. Concentration-response curves (CRCs) were derived directly from the primary screen, and both potency and efficacy values were used to identify compounds with robust bioactivity profiles. We screened the NIH Chemical Genomics Center (NCGC) Pharmaceutical Collection (NPC) and Mechanism Interrogation Plate (MIPE) small molecule collections of approved and investigational compounds against these cell lines; and measured metabolically active cells after 48 hours of compound treatment as a proxy for cell viability.
Assay Submitter: Nathalia J. Martinez, National Center for Advancing Translational Sciences, National Institutes of Health, Rockville, MD, USA; email: natalia.martinez@nih.gov
[1] Shen, M et al. Quantitative high-throughput phenotypic screening of pediatric cancer cell lines identifies multiple opportunities for drug repurposing. Oncotarget 2017 Dec 19;9(4):4758-4772. PMID 29435139.
The cells were obtained from University of North Carolina (UNC), Pediatric Preclinical Testing Program (PPT), and Coriell Institute (CI).
qHTS cell viability assay:
Cells were assayed in growth media at a density of 500-1,000 cells/well. Five microliters of cells were dispensed into 1,536-well, white, solid-bottom, TC-treated plates (Greiner Bio One) using a multidrop dispenser and incubated at 37 degrees C, 5% CO2, under a humidified atmosphere for 5 hours. Twenty-three nanoliters of compounds and controls (neutral control DMSO or positive control bortezomib at final concentration of 2.3 µM) were subsequently transferred by Kalypsys pintool. For primary screens, the MIPE collection was tested at 11-point dilutions (final concentrations range from 0.78 nM to 46 µM) and the NPC collection at 8-point dilutions (final concentrations range from 0.59 nM to 46 µM). Compounds tested in follow-up screens were assayed at 11-point dilutions. Cells were incubated for 48 hours, followed by addition of 3 µL of CellTiter-Glo (Promega). After a 15 min incubation at room temperature, samples were analyzed for luminescence intensity using a ViewLux High-throughput CCD imager equipped with clear filters.
For orientation: qHTS replaces the single test concentration by a dilution series.
On to `COc1cc(NCc2ccc3nc(N)nc(N)c3c2C)cc(OC)c1OC`, for which the Potency is 16.6 µM (active).

Consider `CS(=O)(=O)c1ccc([C@@H](O)[C@@H](CO)NC(=O)C(Cl)Cl)cc1`, for which the “activity change, negative = cytotoxic” value was 8.04%.

In the case of `NC(=O)c1cccc(N)c1`, the “activity change, negative = cytotoxic” value is -1.34%.

As to `CCOCC(O)COc1ccc(NC(=O)CC[S+](C)C)cc1` (stereo not given), the Potency entry was “inactive”.

In the case of `Cc1cccc(N(C)C(=S)Oc2ccc3ccccc3c2)c1`, the Potency entry is “inactive”.

As to `Cc1ccnc2c1NC(=O)c1cccnc1N2C1CC1`, the Potency entry is “inactive”.

As for `COc1cc2nc(N3CCCN(C)CC3)nc(NC3CCN(Cc4ccccc4)CC3)c2cc1OC`, the Potency is 8.33 µM (active).

Regarding `COc1nc(N)nc2c1ncn2[C@@H]1O[C@H](CO)[C@@H](O)[C@@H]1O`, the “activity change, negative = cytotoxic” value is -2.85%.

As for `COc1ncnc(NS(=O)(=O)c2ccc(N)cc2)c1OC`, the Potency result was “inactive”.

Regarding `N[C@@H](C(=O)N[C@@H]1C(=O)N2C(C(=O)O)=C(Cl)CS[C@H]12)c1ccccc1`, the Potency result is “inactive”.

`S=P(N1CC1)(N1CC1)N1CC1`: the Potency is 18.7 µM (active).

As to `O=C(O)c1ccc(-n2nc(-c3ccccc3O)nc2-c2ccccc2O)cc1`, the “activity change, negative = cytotoxic” value was 16.2%.

On to `CC1=NN(c2ccccc2)C(=O)C1`, for which the Potency result is “inactive”.

Turning to `CC[C@H](NC(C)C)[C@H](O)c1ccc(O)c2[nH]c(=O)ccc12`, the Potency entry was “inactive”.

Turning to `O=C(O)c1cccnc1`, the Potency entry is “inactive”.

For the compound `C[C@@H](NCCCc1cccc(C(F)(F)F)c1)c1cccc2ccccc12`, the “activity change, negative = cytotoxic” value was 6.92%.

`CCC(=O)O[C@]1(C(=O)SCF)[C@H](C)C[C@H]2[C@@H]3C[C@H](F)C4=CC(=O)C=C[C@]4(C)[C@@]3(F)[C@@H](O)C[C@@]21C`: the Potency entry was “inactive”.

On to `CCCCOc1ccc(CC(=O)NO)cc1`, for which the Potency was 23.5 µM (active).

`CCCCCCNC(=O)n1cc(F)c(=O)[nH]c1=O`: the Potency is 7.5 µM (active) and 9.35 µM (active).

As to `COC(=O)Nc1nc2ccc(Sc3ccccc3)cc2[nH]1`, the Potency is 1.32 µM (active).

In the case of `CCN(CC)CCn1c(=O)c(Cc2ccc(OC)cc2)nc2ccccc21`, the “activity change, negative = cytotoxic” value was -3.89%.

On to `CN1CCN(c2c(F)cc3c(=O)c(C(=O)O)cn4c3c2OCN4C)CC1`, for which the Potency entry was “inactive”.

Regarding `O=C(O)CSCC(=O)NC1CCSC1=O` (stereo not given), the Potency result is “inactive”.

As for `CC1CC2C3CCC4=CC(=O)C=C[C@]4(C)[C@@]3(F)[C@@H](O)C[C@]2(C)[C@@]1(O)C(=O)CO` (stereo not given in full), the “activity change, negative = cytotoxic” value is -1.39%.

`CCc1c2c(nc3ccc(OC(=O)N4CCC(N5CCCCC5)CC4)cc13)-c1cc3c(c(=O)n1C2)COC(=O)[C@]3(O)CC`: the Potency was 1.33 µM (active) and 372 nM (active).

Regarding `Cc1ncc([N+](=O)[O-])n1CCO`, the Potency entry is “inactive”.

Consider `COc1c(N2CCNC(C)C2)c(F)cc2c(=O)c(C(=O)O)cn(C3CC3)c12` (stereo not given), for which the Potency entry was “inactive”.

Take `COc1ccc2c(c1)c(CC(=O)OCC(=O)O)c(C)n2C(=O)c1ccc(Cl)cc1`: the Potency result was “inactive”.

`Cc1oc(=O)oc1CN1CCN(c2cc3c(cc2F)c(=O)c(C(=O)O)c2n3C(C)S2)CC1` (stereo not given): the Potency entry was “inactive”.

With `NC(=O)N1c2ccccc2CC(=O)c2ccccc21`, the Potency result was “inactive”.

Take `CNC1CCCN(c2c(F)cc3c(=O)c(C(=O)O)cn(C4CC4)c3c2OC)C1` (stereo not given): the “activity change, negative = cytotoxic” value is -8.03%.

As for `CC1(C)[C@H](C(=O)O)N2C(=O)C[C@H]2S1(=O)=O`, the Potency entry was “inactive”.

Consider `CN(Cc1cc(Br)cc(Br)c1N)C1CCCCC1`, for which the Potency result was “inactive”.

For `CN(C)c1ccc(C(=C2C=CC(=[N+](C)C)C=C2)c2ccc(N(C)C)cc2)cc1`, the Potency was 1.68 µM (active) and 526 nM (active).

Consider `CCc1cc(C(N)=S)ccn1`, for which the Potency result is “inactive”.

Regarding `O=C(O)c1cc(=O)[nH]c(=O)[nH]1`, the Potency result was “inactive”.

Turning to `CO[C@@H]1[C@@H](OC(N)=O)[C@@H](O)[C@H](Oc2ccc3c(O)c(NC(=O)c4ccc(O)c(CC=C(C)C)c4)c(=O)oc3c2C)OC1(C)C`, the Potency result was “inactive”.

For the compound `O=P(O)(O)C(O)(Cc1cccnc1)P(=O)(O)O`, the Potency result was “inactive”.

`CCn1cc(C(=O)O)c(=O)c2cc(F)c(N3CCNCC3)cc21`: the Potency entry is “inactive”.

On to `Cc1cc(NS(=O)(=O)c2ccc(N)cc2)no1`, for which the Potency result is “inactive”.
